Compound activity deposited in PubChem by National Center for Advancing Translational Sciences (NCATS).
D1 ag: activates the human D1 dopamine receptor; HEK293 T-REx D1 cells, calcium flux, agonist mode; activation, % at 2 µM; 360,000 tested, 1% active; P21728
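Tetracycline-induced HEK293 TREx D1 cells, force-coupled to calcium signalling, were dye-loaded with a no-wash calcium kit. Compound was pin-added after a 10 s baseline. Fluorescence was read kinetically at 1 cycle/s for 180 s, with calcium rises flagged as agonism.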
D1 antag: antagonists of human D1 dopamine receptor; P21728; HEK293 TREx D1 cells, calcium flux, dopamine EC80; stronger effect = lower value; activity change, negative = inhibition, % at 10 µM; 360,000 tested, 3.2% active; AID 504652; in the data active = activity change below about -30%
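Compound effects on dopamine-evoked calcium signalling were measured in tetracycline-induced HEK293 Trex D1 cells. Dopamine at EC80 followed a 180 s compound pre-read, and fluorescence was tracked kinetically for 180 s more.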
TRHR agonist: agonists of human TRH receptor; P34981; TRHR cells, calcium flux fluo-8, FDSS agonist mode; activation, % at 2 µM; 360,000 tested, 0.18% active; AID 493084
Target sequence (P34981 whole entry, looked up): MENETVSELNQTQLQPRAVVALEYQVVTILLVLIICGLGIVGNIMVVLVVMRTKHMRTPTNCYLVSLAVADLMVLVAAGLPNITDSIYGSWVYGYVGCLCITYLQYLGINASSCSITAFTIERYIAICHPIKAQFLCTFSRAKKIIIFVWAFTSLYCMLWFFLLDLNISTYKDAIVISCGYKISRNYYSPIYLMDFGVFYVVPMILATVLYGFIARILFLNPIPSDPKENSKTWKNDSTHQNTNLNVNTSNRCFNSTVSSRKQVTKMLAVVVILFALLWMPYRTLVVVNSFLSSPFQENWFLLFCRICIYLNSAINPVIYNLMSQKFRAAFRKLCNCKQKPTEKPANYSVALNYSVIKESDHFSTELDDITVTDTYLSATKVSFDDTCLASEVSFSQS
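Steps: seed TRHR cells overnight; add fluo-8 no-wash Ca dye, RT 30 min–1.5 h; record 10 s baseline; pin-transfer compounds; monitor fluorescence 1 cycle/s for the agonist window. Calcium increases flag candidate agonists.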
D1 potentiator: enhances dopamine response at the human D1 receptor | 360,000 tested, 0.036% active | P21728 | potentiation, % at 10 µM | HEK293 TREx D1 cells, calcium flux, dopamine EC20 potentiation; in the data active = potentiation above about 30%
TRHR PAM: allosterically enhances the human TRH receptor; P34981; TRHR cells, fluo-8 calcium fluorescence, EC20 TRH enhancement; enhancement, % at 2 µM; 360,000 tested, 0.66% active; AID 493056; in the data active = enhancement above about 30%
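Enhancer read-out: after compound pinning and an initial kinetic agonist-mode read, an EC20 of TRH (10 nM final) was injected and fluo-8 calcium signal (Ex 480/Em 530) followed at 1 s/cycle for 100 cycles in TRHR-expressing cells.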
Numbers stand for hits. Shown are actives, neighbours in structure and some others; about 4.6% of the full set was active somewhere. Cut-off read from the data, not from the text of the source, unless noted: active = activation above about 30%; inactive = the rest.

Screening COc1cc2c(cc1OC)C(COc1ccc3c(C)cc(=O)oc3c1)N(C(=O)Cc1ccc(F)cc1)CC2 (stereo not given) returned D1 ag inactive, D1 antag inactive, TRHR agonist inactive, D1 potentiator inactive and TRHR PAM inactive.
For O=C(NCc1ccccc1)C(=O)NCC(c1ccco1)S(=O)(=O)c1ccccc1 (stereo not given) the results were D1 ag inactive, TRHR agonist inactive, D1 potentiator inactive and TRHR PAM inactive.
COc1ccccc1C(=O)Nc1c(C(=O)NC(C)(C)C)oc2ccccc12 was read as D1 ag 32.6, D1 antag inactive, TRHR agonist inactive, D1 potentiator 33.4 and TRHR PAM inactive.
For COC(=O)c1scc(-c2ccc(C)cc2)c1S(=O)(=O)N1CCN(c2cccc(Cl)c2)CC1 the results were D1 ag inactive, D1 antag inactive, TRHR agonist inactive, D1 potentiator inactive and TRHR PAM inactive.
Cc1ccc2c(c1)C(c1ccncc1)=NNC(c1ccccc1)=N2 was read as D1 ag inactive, D1 antag inactive, TRHR agonist inactive, D1 potentiator inactive and TRHR PAM inactive.
Screening COc1cc(C(=O)N2CCCCCCC2)ccc1OC1CCN(C(C)=O)CC1 returned D1 ag inactive, D1 antag inactive, TRHR agonist inactive, D1 potentiator inactive and TRHR PAM inactive.
COc1ccc(OC)c(-c2csc(NC(=O)Cc3ccccc3F)n2)c1 was read as D1 ag inactive, D1 antag inactive, TRHR agonist inactive, D1 potentiator inactive and TRHR PAM 32.
Screening Cc1ccc(NC(=O)c2ccc(CSc3nnc(C)s3)cc2)cc1 returned D1 ag 125.1, D1 antag inactive, TRHR agonist inactive, D1 potentiator 35.4 and TRHR PAM inactive.
COc1ccc(C(=O)Nc2nc3ccc(S(=O)(=O)N4CCCC4)cc3s2)cc1 was read as D1 ag inactive, D1 antag -32, TRHR agonist inactive, D1 potentiator inactive and TRHR PAM inactive.
`Cc1ccc(-c2nc(-c3cccs3)c(-c3cccs3)[nH]2)cc1` gave D1 ag inactive, D1 antag -33.0, TRHR agonist inactive, D1 potentiator inactive and TRHR PAM inactive.
`COc1cc(/C=C2\CC(C(C)(C)C)C/C(=C\c3cc(OC)c(OC)c(OC)c3)C2=O)cc(OC)c1OC` (stereo not given) gave D1 ag 32, D1 antag inactive, TRHR agonist inactive, D1 potentiator inactive and TRHR PAM inactive.
O=[N+]([O-])c1ccc(C2=NN(c3ccccc3)C(c3ccco3)C2)cc1 (stereo not given) was read as D1 ag 296, D1 antag -67, TRHR agonist 59, D1 potentiator inactive and TRHR PAM inactive.
For O=c1c(/C=C(\O)c2ccccc2)nc2ccccc2n1-c1ccccc1 the results were D1 ag 169.4, D1 antag inactive, TRHR agonist 46.6, D1 potentiator inactive and TRHR PAM inactive.
`OC(COc1ccc(F)cc1Cl)CN1CCC(Cc2ccccc2)CC1` (stereo not given) gave D1 ag 61, D1 antag -72, TRHR agonist inactive, D1 potentiator inactive and TRHR PAM inactive.
`O=S(=O)(c1ccc(Cl)cc1)N1CCN(c2nc(-c3ccc(F)cc3)nc3cc(Cl)ccc23)CC1` gave D1 ag inactive, D1 antag inactive, TRHR agonist inactive, D1 potentiator inactive and TRHR PAM inactive.
`C/C(=N\NC(=O)CSCc1ccccc1Cl)c1cc(O)ccc1O` gave D1 ag inactive, D1 antag -37, TRHR agonist inactive, D1 potentiator inactive and TRHR PAM inactive.
Screening CC(C)CSc1ccccc1NC(=O)c1sc2nc(-c3ccncc3)ccc2c1N returned D1 ag inactive, D1 antag -31, TRHR agonist inactive, D1 potentiator inactive and TRHR PAM inactive.
`CCc1ccc(NC(=O)C2CCCN(S(=O)(=O)c3c(C)noc3/C=C/N(C)C)C2)cc1` (stereo not given) gave D1 ag inactive, D1 antag inactive, TRHR agonist inactive, D1 potentiator inactive and TRHR PAM inactive.
`O=C(Nc1ccc(S(=O)(=O)NCc2ccco2)cc1)c1ccc(F)cc1` gave D1 ag inactive, D1 antag -35, TRHR agonist inactive, D1 potentiator inactive and TRHR PAM inactive.
Cc1c(/C=N/NC(=O)C(C)(C)Oc2ccc(Cl)cc2)cnn1C was read as D1 ag inactive, D1 antag inactive, TRHR agonist inactive, D1 potentiator inactive and TRHR PAM inactive.
Cc1ccc(N2C(=O)C(CC(=O)Nc3ccc(F)cc3)N(CCC3=CCCCC3)C2=O)cc1 (stereo not given) was read as D1 ag inactive, D1 antag inactive, TRHR agonist inactive, D1 potentiator inactive and TRHR PAM inactive.
For CN1CCN(c2ccc(NC(=O)CSc3ccccc3)cc2F)CC1 the results were D1 ag inactive, D1 antag -53, TRHR agonist inactive, D1 potentiator inactive and TRHR PAM inactive.
Screening O=C(OCn1ncc(Cl)c(Cl)c1=O)c1ccc(C(F)(F)F)cc1 returned D1 ag inactive, D1 antag -48, TRHR agonist inactive, D1 potentiator inactive and TRHR PAM inactive.
For CCC(=O)Nc1cc(-c2nc3cc(C)cc(C)c3o2)ccc1C the results were D1 ag inactive, D1 antag inactive, TRHR agonist inactive, D1 potentiator inactive and TRHR PAM inactive.
For NS(=O)(=O)c1ccc(NC=C2C(=O)OC3(CCCCC3)OC2=O)cc1 the results were D1 ag inactive, D1 antag inactive, TRHR agonist inactive, D1 potentiator inactive and TRHR PAM 32.9.
For OC(CC#CCN1CCCC1)(c1ccccc1)c1ccccc1 the results were D1 ag inactive, D1 antag inactive, TRHR agonist inactive, D1 potentiator inactive and TRHR PAM inactive.
N#Cc1c(C(F)(F)F)cc(-c2ccco2)nc1SCc1ccccn1 was read as D1 ag 31.3, D1 antag inactive, TRHR agonist inactive, D1 potentiator inactive and TRHR PAM inactive.
Screening Cc1ccc2nc(/C(C#N)=C/c3cn[nH]c3-c3ccc(F)cc3)[nH]c2c1 returned D1 ag inactive, D1 antag -44.6, TRHR agonist inactive, D1 potentiator inactive and TRHR PAM inactive.
`Cc1ccc(Cl)cc1N1CCN(CCCNc2ncnc3onc(-c4ccc(F)cc4)c23)CC1` gave D1 ag inactive, D1 antag inactive, TRHR agonist inactive, D1 potentiator inactive and TRHR PAM inactive.
Screening CC(=O)c1ccc(OC(=O)c2ccc(Br)o2)cc1 returned D1 ag 59, D1 antag inactive, TRHR agonist inactive, D1 potentiator inactive and TRHR PAM inactive.
Screening Cc1cc(C)cc(Nc2nc3c(S(=O)(=O)c4cccc(Cl)c4)nnn3c3ccsc23)c1 returned D1 ag inactive, D1 antag inactive, TRHR agonist inactive, D1 potentiator inactive and TRHR PAM inactive.
Screening NS(=O)(=O)c1ccc(NC(=O)Nc2cccc(Cl)c2)cc1 returned D1 ag inactive, D1 antag -32, TRHR agonist inactive, D1 potentiator inactive and TRHR PAM inactive.
